Test [1] addresses Sphingosine kinase 1 (Homo sapiens) (UniProt Q9NYA1). The conditions noted are these: at 1 µM.
Test [2] deals with T1, Sphingosine kinase 2 (Homo sapiens) (UniProt Q9NRA0).
T1 sequence (whole entry): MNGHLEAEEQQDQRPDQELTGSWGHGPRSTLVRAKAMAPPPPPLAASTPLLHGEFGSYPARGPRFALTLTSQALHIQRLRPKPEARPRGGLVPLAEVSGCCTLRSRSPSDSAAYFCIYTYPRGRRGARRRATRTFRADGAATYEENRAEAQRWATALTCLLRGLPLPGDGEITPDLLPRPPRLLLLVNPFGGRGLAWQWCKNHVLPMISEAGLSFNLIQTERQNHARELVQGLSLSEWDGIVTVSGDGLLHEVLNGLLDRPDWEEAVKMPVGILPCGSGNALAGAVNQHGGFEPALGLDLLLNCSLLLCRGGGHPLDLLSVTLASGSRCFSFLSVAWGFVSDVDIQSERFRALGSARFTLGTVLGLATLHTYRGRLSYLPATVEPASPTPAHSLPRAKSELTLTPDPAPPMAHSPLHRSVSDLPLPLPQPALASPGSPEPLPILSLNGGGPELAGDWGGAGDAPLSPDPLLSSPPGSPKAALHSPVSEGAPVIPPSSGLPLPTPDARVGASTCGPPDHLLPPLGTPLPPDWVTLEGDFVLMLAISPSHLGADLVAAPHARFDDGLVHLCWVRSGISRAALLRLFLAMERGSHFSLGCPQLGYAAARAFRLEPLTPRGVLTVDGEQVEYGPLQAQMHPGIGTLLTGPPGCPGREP
The conditions noted are these: at 0.1 µM.

Test [3] has as its target T1, Sphingosine kinase 2 (Homo sapiens). The settings on record: at 1 µM.
The target in test [4] is Casein kinase II subunit alpha (Homo sapiens) (UniProt P68400). The settings on record: at 0.1 µM.
Sequence of Casein kinase II subunit alpha (Homo sapiens) (P68400 whole entry, looked up): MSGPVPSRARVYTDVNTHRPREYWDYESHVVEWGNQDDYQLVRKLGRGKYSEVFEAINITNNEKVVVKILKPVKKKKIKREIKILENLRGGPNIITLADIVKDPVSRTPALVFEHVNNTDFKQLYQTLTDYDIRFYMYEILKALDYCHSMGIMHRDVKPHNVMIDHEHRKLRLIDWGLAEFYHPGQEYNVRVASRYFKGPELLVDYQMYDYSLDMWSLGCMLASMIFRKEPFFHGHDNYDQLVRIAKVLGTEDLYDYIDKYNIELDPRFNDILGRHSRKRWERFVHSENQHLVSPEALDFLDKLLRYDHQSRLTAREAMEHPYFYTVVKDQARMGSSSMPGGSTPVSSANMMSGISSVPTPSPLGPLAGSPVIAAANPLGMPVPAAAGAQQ
Test [5] shares this target. The settings on record: at 1 µM.
The target in test [6] is T2, Inhibitor of nuclear factor kappa-B kinase subunit alpha (Homo sapiens) (UniProt O15111).
T2 sequence (whole entry): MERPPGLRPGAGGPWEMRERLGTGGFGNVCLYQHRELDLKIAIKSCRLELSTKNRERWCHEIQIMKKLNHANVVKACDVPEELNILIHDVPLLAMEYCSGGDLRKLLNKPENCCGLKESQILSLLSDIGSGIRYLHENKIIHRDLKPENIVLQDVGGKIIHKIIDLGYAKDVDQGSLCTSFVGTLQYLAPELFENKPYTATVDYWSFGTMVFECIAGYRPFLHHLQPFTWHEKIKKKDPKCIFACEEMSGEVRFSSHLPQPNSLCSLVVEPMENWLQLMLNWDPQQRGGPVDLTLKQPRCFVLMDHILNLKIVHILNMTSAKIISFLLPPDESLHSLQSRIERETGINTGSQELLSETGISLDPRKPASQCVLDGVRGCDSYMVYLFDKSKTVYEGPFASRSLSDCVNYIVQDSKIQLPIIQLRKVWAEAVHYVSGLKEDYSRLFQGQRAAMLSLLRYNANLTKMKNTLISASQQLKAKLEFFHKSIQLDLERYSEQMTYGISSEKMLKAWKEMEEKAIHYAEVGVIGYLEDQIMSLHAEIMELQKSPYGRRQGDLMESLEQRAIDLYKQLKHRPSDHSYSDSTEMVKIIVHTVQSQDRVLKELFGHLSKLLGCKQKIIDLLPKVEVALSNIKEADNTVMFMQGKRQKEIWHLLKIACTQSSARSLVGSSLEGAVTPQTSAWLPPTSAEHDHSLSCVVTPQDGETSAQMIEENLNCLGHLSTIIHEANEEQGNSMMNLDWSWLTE
The settings on record: at 0.1 µM.

In test [7] the target is T2, Inhibitor of nuclear factor kappa-B kinase subunit alpha (Homo sapiens). The conditions noted are these: at 1 µM.
The target in test [8] is T3, Inhibitor of nuclear factor kappa-B kinase subunit beta (Homo sapiens) (UniProt O14920).
T3 sequence (whole entry): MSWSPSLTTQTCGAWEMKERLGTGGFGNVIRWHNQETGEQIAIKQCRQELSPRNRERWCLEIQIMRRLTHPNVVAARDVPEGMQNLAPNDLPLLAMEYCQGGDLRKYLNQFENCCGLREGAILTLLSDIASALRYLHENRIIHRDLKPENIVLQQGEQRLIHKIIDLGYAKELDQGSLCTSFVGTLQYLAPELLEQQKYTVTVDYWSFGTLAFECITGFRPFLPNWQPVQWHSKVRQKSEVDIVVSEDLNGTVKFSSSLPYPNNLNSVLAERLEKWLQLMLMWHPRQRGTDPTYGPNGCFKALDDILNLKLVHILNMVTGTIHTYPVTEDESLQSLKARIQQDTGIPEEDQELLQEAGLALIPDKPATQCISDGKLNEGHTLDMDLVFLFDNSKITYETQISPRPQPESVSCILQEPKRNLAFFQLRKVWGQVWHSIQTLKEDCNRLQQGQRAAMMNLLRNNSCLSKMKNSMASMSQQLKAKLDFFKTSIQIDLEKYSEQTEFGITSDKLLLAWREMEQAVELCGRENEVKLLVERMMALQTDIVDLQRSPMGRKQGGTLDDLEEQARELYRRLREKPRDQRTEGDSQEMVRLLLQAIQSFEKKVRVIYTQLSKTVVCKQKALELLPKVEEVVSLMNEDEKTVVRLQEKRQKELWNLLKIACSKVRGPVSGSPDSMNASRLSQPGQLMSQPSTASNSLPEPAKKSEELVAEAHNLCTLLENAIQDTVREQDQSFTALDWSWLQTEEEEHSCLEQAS
The conditions noted are these: at 0.1 µM.

Test [9] concerns the target T3, Inhibitor of nuclear factor kappa-B kinase subunit beta (Homo sapiens). The conditions noted are these: at 1 µM.
Test [10] deals with T4, Inhibitor of nuclear factor kappa-B kinase subunit epsilon (Homo sapiens) (UniProt Q14164).
T4 sequence (whole entry): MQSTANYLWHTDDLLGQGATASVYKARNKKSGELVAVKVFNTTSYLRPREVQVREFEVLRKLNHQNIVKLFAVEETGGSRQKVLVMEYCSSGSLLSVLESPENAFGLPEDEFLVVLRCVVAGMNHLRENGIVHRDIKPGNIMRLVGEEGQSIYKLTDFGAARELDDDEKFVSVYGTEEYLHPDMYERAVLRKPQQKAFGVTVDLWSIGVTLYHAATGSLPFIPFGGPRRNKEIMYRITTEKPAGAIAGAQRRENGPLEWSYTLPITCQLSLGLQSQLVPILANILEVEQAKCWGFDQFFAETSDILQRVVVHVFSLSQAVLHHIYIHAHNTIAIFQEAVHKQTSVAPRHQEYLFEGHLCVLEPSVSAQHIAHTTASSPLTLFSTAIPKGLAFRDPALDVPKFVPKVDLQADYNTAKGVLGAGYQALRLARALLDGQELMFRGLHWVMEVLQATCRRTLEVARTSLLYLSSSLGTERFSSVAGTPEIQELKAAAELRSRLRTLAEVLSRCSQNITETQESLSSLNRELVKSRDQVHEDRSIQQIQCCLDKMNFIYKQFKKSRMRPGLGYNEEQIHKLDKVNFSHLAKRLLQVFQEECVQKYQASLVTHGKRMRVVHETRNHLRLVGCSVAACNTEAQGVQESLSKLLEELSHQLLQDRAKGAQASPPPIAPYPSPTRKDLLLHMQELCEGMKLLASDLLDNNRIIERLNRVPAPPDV
The settings on record: at 0.1 µM.

Test [11] deals with T4, Inhibitor of nuclear factor kappa-B kinase subunit epsilon (Homo sapiens). The settings on record: at 1 µM.
For test [12], the target named is T5, Serine/threonine-protein kinase Nek1 (Homo sapiens) (UniProt Q96PY6).
T5 sequence (whole entry): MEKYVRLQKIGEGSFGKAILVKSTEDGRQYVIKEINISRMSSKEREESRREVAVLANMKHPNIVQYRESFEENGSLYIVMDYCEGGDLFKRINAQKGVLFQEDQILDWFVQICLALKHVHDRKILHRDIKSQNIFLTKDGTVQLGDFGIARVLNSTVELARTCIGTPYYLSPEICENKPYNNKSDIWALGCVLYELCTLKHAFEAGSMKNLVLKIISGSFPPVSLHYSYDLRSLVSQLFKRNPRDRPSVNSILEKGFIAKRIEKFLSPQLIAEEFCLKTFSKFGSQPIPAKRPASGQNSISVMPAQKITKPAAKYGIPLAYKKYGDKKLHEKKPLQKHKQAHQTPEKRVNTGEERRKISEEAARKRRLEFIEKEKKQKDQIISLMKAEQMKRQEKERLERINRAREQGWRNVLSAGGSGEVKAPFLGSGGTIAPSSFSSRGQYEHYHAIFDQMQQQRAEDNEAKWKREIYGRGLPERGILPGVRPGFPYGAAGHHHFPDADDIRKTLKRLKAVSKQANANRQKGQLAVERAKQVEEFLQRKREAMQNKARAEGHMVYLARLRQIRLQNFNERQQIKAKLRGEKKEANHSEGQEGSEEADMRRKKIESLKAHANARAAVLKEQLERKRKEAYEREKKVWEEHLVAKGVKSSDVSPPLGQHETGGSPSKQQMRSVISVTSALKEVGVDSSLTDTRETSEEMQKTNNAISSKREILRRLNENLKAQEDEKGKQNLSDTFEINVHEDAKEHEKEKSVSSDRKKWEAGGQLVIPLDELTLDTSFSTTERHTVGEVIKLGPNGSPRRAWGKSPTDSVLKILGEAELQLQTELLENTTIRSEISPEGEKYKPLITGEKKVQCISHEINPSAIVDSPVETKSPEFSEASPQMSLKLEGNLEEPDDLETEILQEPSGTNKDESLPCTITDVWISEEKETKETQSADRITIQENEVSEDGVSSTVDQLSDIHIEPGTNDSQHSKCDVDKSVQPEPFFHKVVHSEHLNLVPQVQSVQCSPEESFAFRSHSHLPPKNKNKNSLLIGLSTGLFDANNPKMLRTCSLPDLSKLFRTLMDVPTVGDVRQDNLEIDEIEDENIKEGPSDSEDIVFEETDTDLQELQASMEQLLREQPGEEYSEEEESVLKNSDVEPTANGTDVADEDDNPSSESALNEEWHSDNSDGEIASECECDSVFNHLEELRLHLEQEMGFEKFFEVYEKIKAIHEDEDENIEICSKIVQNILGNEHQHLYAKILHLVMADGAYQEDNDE
The conditions noted are these: at 0.1 µM.

Test [13] addresses T5, Serine/threonine-protein kinase Nek1 (Homo sapiens). The conditions noted are these: at 1 µM.
Test [14] addresses T6, Serine/threonine-protein kinase Nek2 (Homo sapiens) (UniProt P51955).
T6 sequence (whole entry): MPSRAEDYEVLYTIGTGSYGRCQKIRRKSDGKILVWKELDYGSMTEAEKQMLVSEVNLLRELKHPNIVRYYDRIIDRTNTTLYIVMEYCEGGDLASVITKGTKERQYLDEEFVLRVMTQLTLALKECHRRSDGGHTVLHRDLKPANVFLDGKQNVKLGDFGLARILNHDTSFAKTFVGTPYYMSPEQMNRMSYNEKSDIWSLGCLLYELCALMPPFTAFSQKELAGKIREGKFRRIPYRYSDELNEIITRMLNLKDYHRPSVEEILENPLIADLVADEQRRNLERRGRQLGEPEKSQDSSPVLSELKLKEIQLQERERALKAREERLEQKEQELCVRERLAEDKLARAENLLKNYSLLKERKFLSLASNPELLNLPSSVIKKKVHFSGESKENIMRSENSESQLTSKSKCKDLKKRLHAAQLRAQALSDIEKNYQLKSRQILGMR
The settings on record: at 0.1 µM.

The target in test [15] is T6, Serine/threonine-protein kinase Nek2 (Homo sapiens). The conditions noted are these: at 1 µM.
The target in test [16] is Serine/threonine-protein kinase Nek6 (Homo sapiens) (UniProt Q9HC98). The settings on record: at 0.1 µM.
Sequence of Serine/threonine-protein kinase Nek6 (Homo sapiens) (Q9HC98 whole entry): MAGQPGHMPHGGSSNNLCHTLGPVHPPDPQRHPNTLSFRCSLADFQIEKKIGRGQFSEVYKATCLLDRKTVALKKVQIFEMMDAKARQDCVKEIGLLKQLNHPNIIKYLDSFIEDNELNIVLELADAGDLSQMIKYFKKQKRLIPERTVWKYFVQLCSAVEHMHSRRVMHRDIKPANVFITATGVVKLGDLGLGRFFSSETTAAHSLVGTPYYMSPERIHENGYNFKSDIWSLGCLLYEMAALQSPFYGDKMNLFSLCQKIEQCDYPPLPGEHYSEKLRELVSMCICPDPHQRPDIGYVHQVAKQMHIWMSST
The target is the same in test [17]. The settings on record: at 1 µM.
The target in test [18] is Serine/threonine-protein kinase Nek7 (Homo sapiens) (UniProt Q8TDX7). The conditions noted are these: at 0.1 µM.
Sequence of Serine/threonine-protein kinase Nek7 (Homo sapiens) (Q8TDX7 whole entry, looked up): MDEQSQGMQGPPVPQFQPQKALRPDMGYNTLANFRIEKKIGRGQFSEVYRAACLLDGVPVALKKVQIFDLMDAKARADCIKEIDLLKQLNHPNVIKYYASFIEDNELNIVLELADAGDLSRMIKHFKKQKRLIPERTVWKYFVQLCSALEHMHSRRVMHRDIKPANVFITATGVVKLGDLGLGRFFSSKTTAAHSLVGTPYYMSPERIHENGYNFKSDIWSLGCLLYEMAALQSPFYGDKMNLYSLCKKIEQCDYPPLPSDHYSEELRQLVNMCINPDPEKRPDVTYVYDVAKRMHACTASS
Test [19] shares this target. The conditions noted are these: at 1 µM.
In test [20] the target is T7, Serine/threonine-protein kinase Nek9 (Homo sapiens) (UniProt Q8TD19).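 Also: reported value is the mean percent inhibition of NEK9.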
T7 sequence (whole entry): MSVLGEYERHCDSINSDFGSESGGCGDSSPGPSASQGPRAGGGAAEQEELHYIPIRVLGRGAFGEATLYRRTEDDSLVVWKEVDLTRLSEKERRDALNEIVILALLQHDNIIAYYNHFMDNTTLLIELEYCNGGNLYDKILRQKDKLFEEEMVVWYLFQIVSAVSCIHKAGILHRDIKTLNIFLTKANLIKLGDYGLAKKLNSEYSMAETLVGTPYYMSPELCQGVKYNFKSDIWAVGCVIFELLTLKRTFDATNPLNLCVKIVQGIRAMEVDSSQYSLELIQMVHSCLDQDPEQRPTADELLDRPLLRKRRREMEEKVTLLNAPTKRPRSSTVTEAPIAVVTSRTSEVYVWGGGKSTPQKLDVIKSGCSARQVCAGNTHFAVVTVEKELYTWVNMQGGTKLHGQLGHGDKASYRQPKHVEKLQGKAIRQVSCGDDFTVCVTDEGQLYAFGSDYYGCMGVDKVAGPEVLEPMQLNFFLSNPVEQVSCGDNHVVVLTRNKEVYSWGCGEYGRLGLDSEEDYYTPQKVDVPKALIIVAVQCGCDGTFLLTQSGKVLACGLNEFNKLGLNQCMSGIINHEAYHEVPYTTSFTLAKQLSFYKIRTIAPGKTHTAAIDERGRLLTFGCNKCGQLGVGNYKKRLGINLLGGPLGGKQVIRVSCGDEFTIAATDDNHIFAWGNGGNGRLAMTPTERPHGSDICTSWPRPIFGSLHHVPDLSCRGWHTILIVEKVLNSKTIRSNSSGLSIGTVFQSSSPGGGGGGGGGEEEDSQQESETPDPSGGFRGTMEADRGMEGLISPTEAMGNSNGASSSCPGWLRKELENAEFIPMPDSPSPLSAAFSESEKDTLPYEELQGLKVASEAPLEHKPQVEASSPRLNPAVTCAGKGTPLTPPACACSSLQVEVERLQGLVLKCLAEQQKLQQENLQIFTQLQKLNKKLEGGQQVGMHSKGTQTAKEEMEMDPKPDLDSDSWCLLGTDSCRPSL
The settings on record: at 0.1 µM.

One compound from ChEMBL document CHEMBL1961873, “Compounds: GSK PKIS; Assays: Nanosyn kinase panel” (2012) can be followed below.

As usually defined, the inhibition is the drop in the measured response relative to a control, in per cent.

Sequence of Sphingosine kinase 1 (Homo sapiens) (Q9NYA1 whole entry): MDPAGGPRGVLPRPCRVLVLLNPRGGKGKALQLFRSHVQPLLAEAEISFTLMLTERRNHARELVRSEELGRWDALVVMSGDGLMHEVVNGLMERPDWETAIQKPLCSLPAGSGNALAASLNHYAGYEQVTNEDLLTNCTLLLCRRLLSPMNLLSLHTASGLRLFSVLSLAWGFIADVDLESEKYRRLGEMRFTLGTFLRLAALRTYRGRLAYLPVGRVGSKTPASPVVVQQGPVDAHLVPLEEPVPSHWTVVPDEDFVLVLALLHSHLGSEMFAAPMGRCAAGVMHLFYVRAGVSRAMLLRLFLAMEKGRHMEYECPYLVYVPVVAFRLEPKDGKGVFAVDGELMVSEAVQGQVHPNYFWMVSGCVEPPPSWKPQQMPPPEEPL

In the case of `Nc1nc(-c2ccc(F)cc2)c(-c2ccc3ncccc3n2)s1`, the inhibition in test [1] is -1.38%; in [2], -1.13%; in test [3], -1.05%; in test [4], 6.47%; in test [5] it was 13%; in [6], 2.92%. In addition, the inhibition came to 5.46% in [7]; 5.24% in test [8]; 4.99% in test [9]; 6.57% in test [10]; 7.4% in [11]; 2.04% in test [12]. For the same compound, the inhibition is 36% in test [13]; 4.57% in test [14]; 6.71% in [15]; 2.87% in test [16]; 5.03% in test [17]; 3.03% in [18]. The results for the inhibition in test [19] and in test [20] were 3.14% and 11.5%, respectively.
